GRK2 aptamer HTS: inhibitors of human GRK2 displacing RNA aptamer | P25098 | bead flow cytometry, FAM-aptamer displacement from GRK2 | inhibition of aptamer binding, % at 10 µM | actives 0.59% (n = 330,000) | AID 488847;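 active = inhibition of aptamer binding above 40%, roughly 3 SD of noise, on plates passing a quality check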;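 also: median bead fluorescence of bound FAM aptamer so fluorescent compounds give negative values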
MEKK2 mut-MEK5: signal of MEK5 binding to mutant human MEKK2 PB1 domain; bead flow cytometry, Alexa488-MEK5 binding to MEKK2 mutant; percent response, % at 10 µM; actives 0.35% (n = 290,000); in the data active = percent response above about 24%, passing the limit was not always enough
MEKK2 WT-MEK5: raises or lowers MEK5 binding to wildtype human MEKK2 PB1 domain; Q9Y2U5; bead flow cytometry, Alexa488-MEK5 binding to MEKK2 WT; actives lie on both sides; binding response (% of control), % at 10 µM; actives 1.1% (n = 290,000); in the data active = binding response below about 67% or above about 130%
MEKK3 PB1 HTS: modulators (inhibitors or enhancers) of MEK5 binding to human MEKK3 PB1 domain; AID 1529; binding response (% of control), % at 10 µM; actives 1.4% (n = 290,000); Q99759; bead-based flow cytometry, Alexa488-MEK5 binding to MEKK3; actives lie on both sides; 0 = blocked by unlabeled MEK5, 100 = vehicle;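 active = binding response more than 3 SD above or below the average of its plate-row segment, actives on both sides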;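 also: Alexa488 bead fluorescence after subtracting the streptavidin-only scavenger bead signal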
Target sequence (Q99759 whole entry, looked up, the tested form may be a part): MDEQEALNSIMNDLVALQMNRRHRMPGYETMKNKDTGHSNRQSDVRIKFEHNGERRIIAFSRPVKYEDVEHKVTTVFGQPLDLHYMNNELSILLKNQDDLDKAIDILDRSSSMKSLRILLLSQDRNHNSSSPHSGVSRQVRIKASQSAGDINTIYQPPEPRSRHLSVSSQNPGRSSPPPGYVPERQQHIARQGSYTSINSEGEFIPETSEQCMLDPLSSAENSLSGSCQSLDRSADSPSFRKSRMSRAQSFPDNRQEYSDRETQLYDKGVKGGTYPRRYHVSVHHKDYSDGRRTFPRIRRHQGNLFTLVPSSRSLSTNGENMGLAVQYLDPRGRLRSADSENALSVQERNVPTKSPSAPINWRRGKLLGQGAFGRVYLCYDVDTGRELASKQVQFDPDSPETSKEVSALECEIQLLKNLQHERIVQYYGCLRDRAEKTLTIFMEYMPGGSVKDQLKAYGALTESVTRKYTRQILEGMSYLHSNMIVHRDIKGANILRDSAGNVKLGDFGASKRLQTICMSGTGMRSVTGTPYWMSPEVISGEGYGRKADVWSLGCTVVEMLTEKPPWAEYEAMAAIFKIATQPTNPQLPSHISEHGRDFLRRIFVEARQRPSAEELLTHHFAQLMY
GRK2 inh confirm: confirmation of human GRK2 inhibitors displacing RNA aptamer; shares compounds with GRK2 aptamer HTS; aptamer displacement, % at 10 µM; AID 504451; actives 4% (n = 2,000); bead-bound GRK2, FAM-aptamer displacement, flow cytometry;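 active = aptamer displacement above 40%, near three times the noise of non-fluorescent compounds, on plates passing quality checks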;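 also: negative values mostly reflect intrinsic compound fluorescence rather than true enhancement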
FAM quench CP1: quenches fluorescent RNA aptamer, GRK2 hit artifact. shares compounds with GRK2 aptamer HTS. Carboxyfluorescein RNA aptamer on beads, flow cytometry quenching; active compounds read low. fluorescence response (% of DMSO), % at 10 µM. 2,000 tested, under 10 active;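 active = compounds that quench the bead-bound fluorescent RNA probe, cutting fluorescence to under half of the solvent control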;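 also: counterscreen run without GRK2 so only probe quenching by compound is measured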
GRK2 CP2: confirmation of human GRK2 inhibitors binding RNA aptamer site. shares compounds with GRK2 aptamer HTS. bead-bound GRK2, FAM-aptamer displacement, flow cytometry. inhibition of aptamer binding, % at 10 µM. 360 tested, under 10 active. AID 504782;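 active = inhibition of aptamer binding above 40%, about triple the noise seen with nonglowing compounds, on plates passing quality control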;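 also: negative values mostly come from compounds that fluoresce themselves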
FAM quench SP: aptamer fluorescence quenching in GRK2 counter-screen; shares compounds with GRK2 aptamer HTS; carboxyfluorescein RNA aptamer beads, flow cytometry quenching; active compounds read low; fluorescence response vs DMSO, % at 10 µM; 360 tested, under 10 active; AID 588494;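 active = response vs DMSO under 50%, meaning signal dropped by over half, treated as fluorescence quencher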;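 also: labelled aptamer on streptavidin beads without GRK2 as a quench counter-screen; 100% = bead fluorescence of DMSO wells and lower means quenching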
* marks the source's active call; other numbers are inactive results; ? = inconclusive; / = no result given. A selection: hits, their analogues and other compounds. The true share with any hit is near 2.5%.

SMILES	GRK2 aptamer HTS	MEKK2 mut-MEK5	MEKK2 WT-MEK5	MEKK3 PB1 HTS	GRK2 inh confirm	FAM quench CP1	others
COCCN(C(=O)c1cc2c(s1)CCCCC2)c1c(N)n(CC(C)C)c(=O)[nH]c1=O	0	/	/	/	/	/
Cc1cccc(-n2c(N)c(C(=O)NCCN3CCOCC3)c3nc4ccccc4nc32)c1	100*	6	103	102	1	95
CCOc1ccc(NC(=O)c2ccc(N3CC4CC(C3)c3cccc(=O)n3C4)c(N)c2)cc1 (stereo not drawn)	93*	2	104	103	0	100
CCc1ccccc1N(CC(=O)N1CCCCC1)S(=O)(=O)c1ccccc1	0	1	100	102	/	/
CCCCCn1c(CN2CCCCC2CC)nc2c1c(=O)n(C)c(=O)n2C (stereo not drawn)	0	11	113	113	0	101
Cc1cc(NC(=O)C2CCN(S(=O)(=O)c3cnc[nH]3)CC2)ccc1Br	43*	2	102	100	-1	100
CC1=C(C(=O)OC(C)C)C(c2ccccc2Cl)CC(=O)N1 (stereo not drawn)	3	/	/	/	/	/
Cc1ccc(NC(=S)N2CCC(c3nc4ccccc4s3)CC2)cc1	64*	-3	95	97	-6	105
O=C(/C=C/c1cccc(Br)c1)OCC(=O)N1CCN(c2ccccc2)CC1	76*	/	/	/	1	99
Cc1ccc(C(=O)N/N=C2\CCCc3ccccc32)c(C)c1	1	-6	96	102	/	/
O=S(=O)(NCc1ccccn1)c1cc(C(F)(F)F)ccc1Cl	0	0	100	103	/	/
Cc1ccsc1C(=O)OCC(=O)c1cc(C)n(C)c1C	46*	/	/	/	/	/	GRK2 CP2=12;FAM quench SP=?
Cc1cc(NC(=O)C(C)C)ncc1NC(=O)c1ccco1	0	0	106	105	/	/
O=C1CCCN1CCCNC(=S)Nc1ccc(Br)cc1Cl	2	-7	92	87	/	/
COc1ccc(CCN2C(=O)CC(NNC(=O)c3ccc(F)cc3)C2=O)cc1OC (stereo not drawn)	0	0	104	125	/	/
CNC(=O)c1c(NC(=O)CCS(=O)(=O)c2ccccc2)sc2c1CCN(C(=O)OC)C2	30	/	/	/	/	/	GRK2 CP2=13;FAM quench SP=104
COc1ccc(N(C(=O)c2ccco2)S(=O)(=O)c2cccs2)cc1	98*	-5	88	90	-1	97
COC(=O)c1cc2c(ccn2-c2ccc(F)cc2)n1CC(C)C	0	2	108	105	/	/
Cc1c(C(=O)Nc2ccncc2)oc2c1C(=O)CC(C)(C)C2	0	10	106	103	/	/
CCN(CCCNC(=O)Cn1ncc2c(=O)oc3ccccc3c21)c1cccc(C)c1	74*	/	/	/	1	96
Cc1cccc(C)c1NC(=S)NNc1ncc(C(F)(F)F)cc1Cl	48*	2	100	101	-1	99
O=C(NCc1ccc(Cl)cc1)c1cc(S(=O)(=O)N2CCCCC2)c[nH]1	43*	2	97	97	2	96
O=C(CSc1nnc(-c2ccco2)o1)N1CCOCC1	0	4	101	103	/	/
Cc1ccc(C(=O)C[n+]2ccc(Cc3ccccc3)cc2)cc1	0	2	106	104	/	/
CCOC(=O)Cn1cc(Cl)c(=O)c(Cl)c1	85*	-1	98	96	-3	102
CCN1C(=O)/C(=C\c2ccc(-c3cccc(C(=O)OC)c3)o2)SC1=Nc1ccc(C(=O)O)cc1	2	1	95	104	/	/

Compound activity (PubChem BioAssay)
